Several values for one entry are separate records, joined by “and”; a condition that tells them apart may be missing. Equal entries are not always repeated. Inconclusive results are not listed. Activity calls are given as the source filed them. Unless noted, calls come from the whole dose curve; as a rule, active = well fitted curve in the direction sought with a large enough effect; inconclusive = small, poorly fitted or top-dose-only effect, or another doubt; inactive = no such curve, though single readings can be large; an effect the other way counts as inactive or inconclusive.
Key:
[1] = molecular target: Cytochrome P450 1A2 (Homo sapiens) (UniProt P05177); experiment: p450-cyp1a2 (AID 410; calls by dose curve; note: potency is the fitted concentration of half-maximal effect)
Sequence of Cytochrome P450 1A2 (Homo sapiens) (P05177 whole entry, looked up): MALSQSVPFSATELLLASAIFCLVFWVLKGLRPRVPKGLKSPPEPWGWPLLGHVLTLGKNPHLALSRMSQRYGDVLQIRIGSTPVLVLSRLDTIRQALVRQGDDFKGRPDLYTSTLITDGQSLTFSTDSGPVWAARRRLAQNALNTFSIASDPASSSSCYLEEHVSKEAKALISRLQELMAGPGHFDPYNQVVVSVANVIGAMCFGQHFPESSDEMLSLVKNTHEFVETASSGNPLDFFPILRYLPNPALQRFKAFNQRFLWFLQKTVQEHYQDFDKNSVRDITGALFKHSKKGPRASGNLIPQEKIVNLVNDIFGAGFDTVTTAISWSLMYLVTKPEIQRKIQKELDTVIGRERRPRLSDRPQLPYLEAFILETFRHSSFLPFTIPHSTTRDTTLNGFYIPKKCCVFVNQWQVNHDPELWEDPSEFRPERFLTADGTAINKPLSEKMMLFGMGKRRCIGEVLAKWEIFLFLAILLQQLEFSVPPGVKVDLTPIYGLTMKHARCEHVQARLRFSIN
In short: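 Read-out is luminescence from luciferin produced by CYP1A2 demethylation of Luciferin-ME (100uM, at Km). Detection reagent stopped the 60 min NADPH-dependent reaction; signals were normalized to 57 uM furafylline.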

[2] = molecular target: Glucocorticoid receptor (Homo sapiens) (UniProt P04150); experiment: GR-GFP Redistribution (AID 450;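 active = compounds whose dose series gives a full or clear partial fitted curve of increased nuclear translocation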; note: potency is the fitted concentration of half-maximal effect); settings: U2OS GR-GFP nuclear translocation, laser cytometry, 2 h
Sequence of Glucocorticoid receptor (Homo sapiens) (P04150 whole entry, looked up, the tested form may be a part): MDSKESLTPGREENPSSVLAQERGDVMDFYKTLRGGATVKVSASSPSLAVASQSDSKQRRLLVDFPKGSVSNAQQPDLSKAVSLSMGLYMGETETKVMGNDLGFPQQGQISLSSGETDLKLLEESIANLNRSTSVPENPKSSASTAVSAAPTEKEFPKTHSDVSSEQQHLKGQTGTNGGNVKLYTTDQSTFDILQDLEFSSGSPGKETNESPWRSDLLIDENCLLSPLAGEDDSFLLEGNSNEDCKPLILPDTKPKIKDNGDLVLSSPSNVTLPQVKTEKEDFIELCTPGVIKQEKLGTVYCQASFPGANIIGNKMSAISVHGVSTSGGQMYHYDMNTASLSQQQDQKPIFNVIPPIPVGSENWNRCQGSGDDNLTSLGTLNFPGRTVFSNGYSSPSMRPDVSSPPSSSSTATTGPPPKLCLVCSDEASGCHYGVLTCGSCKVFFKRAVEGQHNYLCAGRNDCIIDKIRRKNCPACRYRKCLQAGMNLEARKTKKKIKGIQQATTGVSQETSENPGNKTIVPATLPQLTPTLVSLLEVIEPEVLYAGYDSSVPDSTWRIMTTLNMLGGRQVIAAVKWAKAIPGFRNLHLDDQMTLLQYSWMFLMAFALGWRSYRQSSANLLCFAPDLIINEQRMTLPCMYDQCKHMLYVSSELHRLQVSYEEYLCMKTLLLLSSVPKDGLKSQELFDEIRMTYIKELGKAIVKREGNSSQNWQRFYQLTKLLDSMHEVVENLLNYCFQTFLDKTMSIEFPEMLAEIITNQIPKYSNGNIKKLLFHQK

[3] = molecular target: Glucocorticoid receptor (Homo sapiens) (UniProt P04150); experiment: GR-EFC Redistribution (AID 451; calls by dose curve; note: potency is the fitted concentration of half-maximal effect); settings: CHO-K1 GR-EFC translocation, beta-gal luminescence, 2 h
In short: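 CHO-K1 cells stably expressing nuclear-localized β-gal enzyme acceptor and GR fused C-terminally to the enzyme donor fragment; ligand-driven nuclear translocation restores β-gal by complementation. Compounds titrated up to 46 uM final, 2 h at 37 °C; luminescence read.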

[4] = molecular target: Mitogen-activated protein kinase 10 (Mus musculus) (UniProt Q61831); experiment: JNK3 AlphaScreen Assay (AID 530; active = well fitted curve in either direction with a large enough effect, not every such curve was filed as active;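 note: kinase came from lysate of stimulated human HepG2 cells; signal reports phosphorylation of biotinylated GST-cJun 1-79 at Ser73 with 10 µM ATP; % is set by controls: 0 for no effect and ±100 for the full control effect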)
In short: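 Biotinylated GST-cJun(1-79) served as substrate for JNK3 in HepG2 lysates stimulated with IL-1beta and TNF-alpha. ATP was 10 uM final, pH 7.6. Ser73 phosphorylation was quantified by AlphaScreen (680 nm excitation).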

[5] = molecular target: DNA dC->dU-editing enzyme APOBEC-3G (Homo sapiens) (UniProt Q9HC16); experiment: qHTS for inhibitors of Vif-A3G interactions: Validation (AID 588379); note: 0% is about no effect
Sequence of DNA dC->dU-editing enzyme APOBEC-3G (Homo sapiens) (Q9HC16 whole entry, looked up): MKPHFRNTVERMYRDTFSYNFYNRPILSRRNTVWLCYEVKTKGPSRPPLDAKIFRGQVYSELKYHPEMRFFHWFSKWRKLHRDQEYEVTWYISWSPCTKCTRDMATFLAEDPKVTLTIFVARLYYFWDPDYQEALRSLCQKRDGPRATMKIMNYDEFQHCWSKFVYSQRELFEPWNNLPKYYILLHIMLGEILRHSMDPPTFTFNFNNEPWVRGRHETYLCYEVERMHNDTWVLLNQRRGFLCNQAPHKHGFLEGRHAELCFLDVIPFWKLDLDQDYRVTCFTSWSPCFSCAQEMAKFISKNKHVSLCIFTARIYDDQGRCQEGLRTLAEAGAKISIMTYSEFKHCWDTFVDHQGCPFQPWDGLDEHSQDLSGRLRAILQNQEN
In short: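 Yellow fluorescence (Ex 488, Em 500-530) of Vif-coexpressing HeLa A3G-eYFP cells, scanned by Acumen cytometer, reports blocked A3G degradation. Cells plated at 700/well overnight at 37 deg C before compound addition, then a further overnight compound incubation at 37 deg C.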

[6] = Primary qHTS for small molecule stabilizers of the endoplasmic reticulum resident proteome: Secreted ER Calcium Modulated Protein (SERCaMP) assay (AID 1508630); note: % is set by controls: 0 for no effect and ±100 for the full control effect
In short: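 The SH-SY5Y reporter protocol was run at 3 concentrations up to 38.3 uM (primary) or 11 concentrations (follow-up): 16 h compound, 100 nM thapsigargin for 4 h, then extracellular luciferase luminescence.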

[7] = molecular target: Rap guanine nucleotide exchange factor 3 (Homo sapiens) (UniProt O95398); experiment: Confirmatory qHTS for antagonist of cAMP-regulated guanine nucleotide exchange factor 3 (EPAC1) (AID 1645880);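 note: plate controls were DMSO only for no effect and full effect of the ATA control for full effect; nearly all actives have a fitted effect of over 55% in size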
Sequence of Rap guanine nucleotide exchange factor 3 (Homo sapiens) (O95398 whole entry, looked up): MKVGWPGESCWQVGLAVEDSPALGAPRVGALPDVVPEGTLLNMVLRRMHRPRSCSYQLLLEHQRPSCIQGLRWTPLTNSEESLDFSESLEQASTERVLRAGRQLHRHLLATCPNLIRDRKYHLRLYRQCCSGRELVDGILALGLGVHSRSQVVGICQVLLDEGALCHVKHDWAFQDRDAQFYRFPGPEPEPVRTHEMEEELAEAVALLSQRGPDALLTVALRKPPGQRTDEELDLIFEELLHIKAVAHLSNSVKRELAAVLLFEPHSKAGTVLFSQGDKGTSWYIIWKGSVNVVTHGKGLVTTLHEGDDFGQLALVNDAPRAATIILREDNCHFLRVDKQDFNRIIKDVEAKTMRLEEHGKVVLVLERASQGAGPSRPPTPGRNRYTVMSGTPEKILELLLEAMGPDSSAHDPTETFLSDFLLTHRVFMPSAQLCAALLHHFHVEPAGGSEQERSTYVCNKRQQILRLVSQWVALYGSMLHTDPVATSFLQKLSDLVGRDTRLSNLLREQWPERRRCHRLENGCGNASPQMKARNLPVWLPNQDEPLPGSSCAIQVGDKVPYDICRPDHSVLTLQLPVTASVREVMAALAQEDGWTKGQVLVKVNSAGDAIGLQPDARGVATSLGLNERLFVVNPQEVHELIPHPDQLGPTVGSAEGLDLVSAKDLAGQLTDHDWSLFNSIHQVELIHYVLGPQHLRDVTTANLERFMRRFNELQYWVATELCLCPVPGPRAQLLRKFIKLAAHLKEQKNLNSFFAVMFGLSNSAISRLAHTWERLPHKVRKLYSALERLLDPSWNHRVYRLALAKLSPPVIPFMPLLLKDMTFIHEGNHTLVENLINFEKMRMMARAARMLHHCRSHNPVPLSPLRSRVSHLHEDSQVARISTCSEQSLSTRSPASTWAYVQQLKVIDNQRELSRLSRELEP
In short: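 Released BODIPY-GDP fluoresces less than Rap1-bound BODIPY-GDP; the signal is followed at 480/540 nm at 5-min intervals over 30 min, after 5 min at room temperature. Reactions contain 100 nM EPAC1, 250 nM RAP1B-BODIPY-GDP and 50 uM GDP; results are normalized to ATA and DMSO.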

[8] = molecular target: Rap guanine nucleotide exchange factor 3 (Homo sapiens) (UniProt O95398); experiment: Confirmatory qHTS for agonist of cAMP-regulated guanine nucleotide exchange factor 3 (EPAC1) (AID 1645881);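 note: EPAC1 catalysed release of BODIPY-GDP from Rap1B seen as fluorescence loss; 100% = effect of cAMP agonist control; nearly all actives have a fitted effect of over 75% in size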
[9] = molecular target: Rap guanine nucleotide exchange factor 4 (Homo sapiens) (UniProt Q8WZA2); experiment: Confirmatory qHTS for agonist of cAMP-regulated guanine nucleotide exchange factor 4 (EPAC2) (AID 1645884);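 note: nucleotide exchange releases bodipy-GDP from Rap1 and this lowers its fluorescence; % is set by controls: 0 for no effect and ±100 for the full control effect; nearly all actives have a fitted effect of over 65% in size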
Sequence of Rap guanine nucleotide exchange factor 4 (Homo sapiens) (Q8WZA2 whole entry, looked up): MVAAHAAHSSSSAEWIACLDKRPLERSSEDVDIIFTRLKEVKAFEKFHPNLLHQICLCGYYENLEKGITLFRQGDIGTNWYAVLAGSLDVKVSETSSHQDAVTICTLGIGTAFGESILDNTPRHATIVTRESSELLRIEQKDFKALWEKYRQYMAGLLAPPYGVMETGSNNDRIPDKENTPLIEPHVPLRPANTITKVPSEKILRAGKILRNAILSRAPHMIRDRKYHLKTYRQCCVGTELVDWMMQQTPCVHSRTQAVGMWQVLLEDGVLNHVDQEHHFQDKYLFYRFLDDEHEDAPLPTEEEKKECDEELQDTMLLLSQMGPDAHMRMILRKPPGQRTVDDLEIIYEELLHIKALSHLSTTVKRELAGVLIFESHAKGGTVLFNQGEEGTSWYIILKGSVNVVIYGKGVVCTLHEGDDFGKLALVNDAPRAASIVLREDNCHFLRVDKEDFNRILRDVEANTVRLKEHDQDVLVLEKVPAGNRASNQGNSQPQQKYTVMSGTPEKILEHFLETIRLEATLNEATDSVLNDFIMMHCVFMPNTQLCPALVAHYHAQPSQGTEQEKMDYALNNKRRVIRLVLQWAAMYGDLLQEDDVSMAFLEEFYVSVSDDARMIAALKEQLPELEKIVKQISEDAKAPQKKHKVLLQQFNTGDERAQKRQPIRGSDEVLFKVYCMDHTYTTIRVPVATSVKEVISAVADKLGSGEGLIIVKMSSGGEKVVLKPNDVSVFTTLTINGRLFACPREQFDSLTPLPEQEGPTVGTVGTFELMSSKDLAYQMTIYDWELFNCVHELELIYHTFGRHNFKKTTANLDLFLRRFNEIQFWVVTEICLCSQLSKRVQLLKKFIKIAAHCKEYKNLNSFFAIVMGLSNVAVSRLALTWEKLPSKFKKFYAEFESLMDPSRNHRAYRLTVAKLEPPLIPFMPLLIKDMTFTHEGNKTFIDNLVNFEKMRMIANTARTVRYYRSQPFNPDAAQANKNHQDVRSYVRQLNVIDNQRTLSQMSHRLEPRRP

[10] = molecular target: Cytochrome P450 3A4 (Homo sapiens) (UniProt P08684); experiment: qHTS Assay for Activators of Cytochrome P450 3A4 (AID 885); note: nearly all actives have a fitted effect of over 65% in size
Sequence of Cytochrome P450 3A4 (Homo sapiens) (P08684 whole entry, looked up): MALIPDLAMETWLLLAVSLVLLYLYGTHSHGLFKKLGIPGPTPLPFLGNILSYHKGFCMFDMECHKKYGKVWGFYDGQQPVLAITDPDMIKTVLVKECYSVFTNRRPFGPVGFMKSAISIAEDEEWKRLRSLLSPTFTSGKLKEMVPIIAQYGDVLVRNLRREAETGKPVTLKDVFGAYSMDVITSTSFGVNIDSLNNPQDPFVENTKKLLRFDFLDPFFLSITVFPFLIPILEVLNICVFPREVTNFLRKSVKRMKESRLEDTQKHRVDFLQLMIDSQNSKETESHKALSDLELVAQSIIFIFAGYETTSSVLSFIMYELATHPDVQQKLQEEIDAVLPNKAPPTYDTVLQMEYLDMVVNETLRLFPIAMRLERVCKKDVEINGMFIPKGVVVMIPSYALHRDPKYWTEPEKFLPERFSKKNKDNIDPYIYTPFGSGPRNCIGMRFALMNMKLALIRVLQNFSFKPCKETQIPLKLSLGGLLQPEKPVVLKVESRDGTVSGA
In short: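 Activators are scored by enhanced luminescence from CYP3A4 conversion of luciferin-PPXE (25uM, equal to KM) to luciferin, after 60 min at RT with an NADPH-regenerating system.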

[11] = molecular target: Ubiquitin carboxyl-terminal hydrolase 1 (Homo sapiens) (UniProt O94782); experiment: Inhibitors of USP1/UAF1: Pilot qHTS (AID 504865);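 note: rhodamine fluorescence freed from ubiquitin-rhodamine substrate followed over time; top concentration of the series differs between compounds; % is set by controls: 0 for no effect and ±100 for the full control effect; nearly all actives have a fitted effect of over 35% in size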
In short: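 In 50mM HEPES pH 7.8 containing 0.5mM EDTA, 1mM TCEP, 0.1 mg/ml BSA and 0.01% Tween-20, 1nM USP1/UAF1 is exposed to compound for 15 min, then Ub-Rho (150nM final) is added and fluorescence is read over time.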

[12] = Counterscreen qHTS for small molecule stabilizers of the endoplasmic reticulum resident proteome: GLuc-NoTag assay (AID 1508627); note: potency is the fitted concentration of half-maximal effect;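 for activity change, negative = inhibition: 0% = thapsigargin alone and -100% = DMSO vehicle control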
In short: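 Secreted GLuc lacking the SERCaMP modification is measured in SH-SY5Y cells exposed to compound for 19 h and then to thapsigargin (100 nM, 4 h) to deplete ER calcium; hits retested at 11 concentrations, up to 76.6 uM.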

[13] = Cell Viability qHTS for small molecule stabilizers of the endoplasmic reticulum resident proteome (AID 1508629); settings: cell viability counter-screen, 100 nM thapsigargin for final 4 h;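 note: human SH-SY5Y neuroblastoma cells carrying the GLuc-SERCaMP reporter; compound exposure about 46 h in total before the viability read; % is set by controls: 0 for no effect and ±100 for the full control effect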
[14] = NFAT Signaling Pathway (AID 444; active = well fitted curve in either direction with a large enough effect, not every such curve was filed as active;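 note: carbachol stimulus at about its EC50 of 1 µM final; % is set by controls: 0 for no effect and ±100 for the full control effect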); settings: Jurkat NFAT-bla M1, carbachol, beta-lactamase ratio, 5 h; at 17.2 µM (top of the series)
In short: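 Jurkat cells carrying an NFAT-driven β-lactamase reporter and co-transfected muscarinic M1 receptor were treated with compound plus carbachol (1 uM final, an EC50 level) for 5 h at 37 °C. CCF4 loading followed for 1 h at RT; 460/530 nm ratio gave %activity.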

[15] = Stat Signaling Pathway (AID 446; active = well fitted curve in either direction with a large enough effect, not every such curve was filed as active)
In short: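 Emission at 460 and 530 nm (excitation 405 nm) reports SIE-controlled beta-lactamase in ME-180 cells. Cells received compound with 40 pM IL-6 for 5 hrs at 37 C; data scaled between 300 pM IL-6 and 125 nM JAK-inhibitor controls.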

[16] = molecular target: 3',5'-cyclic-AMP phosphodiesterase 4B (Homo sapiens) (UniProt Q07343); experiment: qHTS Assay for Inhibitors of PDE-IV (AID 607; active = well fitted activation curve with a large enough effect in the main read-out, with a control signal flat, not every such curve was filed as active; note: % of control where 0% means no effect)
Sequence of 3',5'-cyclic-AMP phosphodiesterase 4B (Homo sapiens) (Q07343 whole entry, looked up): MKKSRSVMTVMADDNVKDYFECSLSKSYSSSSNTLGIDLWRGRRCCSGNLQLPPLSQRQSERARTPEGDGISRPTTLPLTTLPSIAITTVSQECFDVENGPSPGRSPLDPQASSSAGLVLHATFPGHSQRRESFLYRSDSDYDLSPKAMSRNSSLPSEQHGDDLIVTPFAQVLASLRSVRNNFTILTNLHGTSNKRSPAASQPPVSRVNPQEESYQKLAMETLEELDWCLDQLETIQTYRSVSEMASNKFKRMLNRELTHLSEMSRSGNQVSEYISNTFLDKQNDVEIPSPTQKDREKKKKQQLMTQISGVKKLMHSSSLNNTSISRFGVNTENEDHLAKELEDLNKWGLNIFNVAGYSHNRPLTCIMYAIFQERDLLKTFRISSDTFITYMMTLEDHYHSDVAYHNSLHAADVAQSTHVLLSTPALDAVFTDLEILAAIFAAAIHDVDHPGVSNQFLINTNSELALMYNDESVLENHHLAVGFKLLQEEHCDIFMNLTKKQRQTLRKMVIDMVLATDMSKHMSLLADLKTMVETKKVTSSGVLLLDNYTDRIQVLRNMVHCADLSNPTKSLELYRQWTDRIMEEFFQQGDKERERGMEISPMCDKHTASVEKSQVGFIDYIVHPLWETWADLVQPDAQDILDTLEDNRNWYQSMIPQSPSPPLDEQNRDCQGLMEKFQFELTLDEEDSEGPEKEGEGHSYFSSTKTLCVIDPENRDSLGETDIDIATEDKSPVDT
In short: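 The readout is membrane depolarisation from a cAMP-sensing CNG channel, detected with a potential dye at ex 535/em 590. Cells were HEK293-derived (endogenous PDE-IV) at 1000 cells/well, titrated up to 22.9 uM final.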

[17] = qHTS Assay for Lipid Storage Modulators (AID 1519; calls by dose curve); settings: Drosophila S3 cells, BODIPY lipid droplet/cell ratio, laser cytometry, cells loaded with oleic acid
In short: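 Cells seeded at 5,000 per well were treated with compounds over a concentration series and loaded with oleic acid (400 uM, as added). Lipid droplet fluorescence (488 nm excitation, 500-530 nm channel) was read by laser-scanning cytometry and normalized to 20 uM Triacsin C.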

CCCn1c(C)c(C(=O)c2cccc3ccccc23)c2ccccc21
active: Potency [1] 2 µM
inactive: Potency [2] > 46 µM | Potency [3] > 46 µM | outcome [4] | Potency [5] | Potency [6] | Potency [7] | outcome [8] | outcome [9]

H-YGGFLRKYPK-OH
inactive: activity change, negative = inhibition [6] -17% [at 3.88 µM]

CC(=O)C1=C(O)[C@@H]2[C@@H]3c4c[nH]c5cccc(c45)C[C@@H]3C(C)(C)N2C1=O
inactive: Potency [3] > 46 µM | outcome [4] | Potency [10] | Potency [11] | Potency [5] | Potency [12] | max response [13] -1.84% | Potency [6]
active: Potency [1] 12.6 µM

CN1C[C@H](CNC(=O)OCc2ccccc2)C[C@H]2c3cccc4c3c(cn4C)C[C@@H]21
inactive: activity change, negative = inhibition [14] -3.47% | outcome [15] | Potency [2] > 20.6 µM | Potency [3] > 20.6 µM and > 46 µM | outcome [4] | Potency [16] | activity change, negative = inhibition ([17]; at 25.7 µM (top of the series)) -3.64% | Potency [5] | Potency [6]
-21.4%: max response ([17]; measured here: cell count channel max response)
-20.5%: max response ([17]; measured here: lipid channel max response)

CN1C2CCC1CC(OC(c1ccc(F)cc1)c1ccc(F)cc1)C2 (stereo unspecified)
active: Potency [12] 22.4 µM

Reference: PubChem BioAssay (NCATS)
